Assay results taken from the supplement of paper PMC9177965.

Test system: HT29 RNF43 G659fs (RNF43 659mut, CRISPR-edited)
Assay: cell viability activity relative to DMSO (negative = inhibition); higher = more viable cells (less growth inhibition)
Conditions: 5 µM; 96 h
Method: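 Broad Repurposing Library primary screen at a single dose of 5 uM. HT29 sg-Ctrl and HT29 RNF43 G659fs CRISPR-edited isogenic cells were seeded at 2500 cells/well in 384-well plates in duplicate and treated for 96 h. Viability was read by CellTiter-Glo and reported as % activity relative to DMSO, with MG132 as the positive control (negative = growth inhibition).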

Q: For `COC[C@H](C)NC1CCC(Nc2cc(-c3cccc(NCC4(C#N)CCOCC4)n3)c(Cl)cn2)CC1` (stereo not given in full), which cell viability activity is on record?
A: -67.4%

Q: With `CCN(CC)CCOCCOC(=O)C(CC)(CC)c1ccccc1` as the molecule, how does the cell viability activity read?
A: -31%

Q: How did the cell viability activity turn out when `COc1ccc(NC(=O)c2ccc(-c3ccc(-c4noc(C)n4)cc3C)cc2)cc1OCCN(C)C` was run?
A: -93.7%

Q: With `O=C1C(Cl)=C(NCCN2CCOCC2)C(=O)c2ncccc21` as the molecule, how does the cell viability activity read?
A: -46.3%

Q: How did the cell viability activity turn out when `COc1cc(OC)cc(N(CCNC(C)C)c2ccc3ncc(-c4cnn(C)c4)nc3c2)c1` was run?
A: -70.3%

Q: Which cell viability activity does the source give for `CCn1c(=O)c(-c2cc[nH]n2)cc2c(C)nc(N)nc21` here?
A: -54.4%

Q: For `Fc1ccc(-n2cc(CCCCN3CCC4(CC3)OCc3ccccc34)c3ccccc32)cc1`, which cell viability activity is on record?
A: -70.6%

Q: For `CCCCCCCC/C=C/CCCCCCCC(=O)OC[C@H]1O[C@@H](n2ccc(N)nc2=O)C(F)(F)[C@@H]1O`, which cell viability activity is on record?
A: -42%

Q: Which cell viability activity does the source give for `CCS(=O)(=O)Nc1ccc2[nH]c(O)c(C(=Nc3ccc(CN4CCCCC4)cc3)c3ccccc3)c2c1` here?
A: -77.1%

Q: `Cn1cc(-c2[nH]c3cc(NC(=O)[C@H](N)C4CCCCC4)cc4c3c2C=NNC4=O)cn1` was tested. Which cell viability activity did it give?
A: -54.9%

Q: With `Cc1nc(NC(=O)N2CCC[C@H]2C(N)=O)sc1-c1ccnc(C(C)(C)C(F)(F)F)c1` as the molecule, how does the cell viability activity read?
A: -49.8%

Q: Which cell viability activity does the source give for `COc1ccc(S(=O)(=O)N(C(C)=O)c2ccccc2/C=C/c2cc[n+]([O-])cc2)cc1` here?
A: -65.7%

Q: How did the cell viability activity turn out when `CN(C)C(=O)CCSC(SCCC(=O)O)c1cccc(/C=C/c2ccc3ccc(Cl)cc3n2)c1` (stereo not given) was run?
A: -22.6%

Q: For `O=C(Cc1ccc(-c2ccc(OCCN3CCOCC3)cc2)cn1)NCc1ccccc1`, which cell viability activity is on record?
A: -59.4%

Q: For `Cn1cc(-c2ccncc2)c(-c2ccc(OCc3ccc4ccccc4n3)cc2)n1`, which cell viability activity is on record?
A: -46.2%

Q: For `CCN(CC)c1ccc(C(=C2C=CC(=[N+](CC)CC)C=C2)c2ccccc2)cc1`, which cell viability activity is on record?
A: -97.7%

Q: How did the cell viability activity turn out when `Cn1cc(C2=C(c3cn(CCCSC(=N)N)c4ccccc34)C(=O)NC2=O)c2ccccc21` was run?
A: -81.3%

Q: How did the cell viability activity turn out when `C[C@@H]1CC[C@@]2(NC1)O[C@H]1C[C@H]3[C@@H]4CC=C5C[C@@H](O[C@@H]6O[C@H](CO)[C@@H](O[C@@H]7O[C@@H](C)[C@H](O)[C@@H](O)[C@H]7O)[C@H](O)[C@H]6O[C@@H]6O[C@@H](C)[C@H](O)[C@@H](O)[C@H]6O)CC[C@]5(C)[C@H]4CC[C@]3(C)[C@H]1[C@@H]2C` was run?
A: -94%

Q: How did the cell viability activity turn out when `O=C(O)c1ccccc1-c1c2cc(I)c(=O)c(I)c-2oc2c(I)c(O)c(I)cc12` was run?
A: -23%

Q: With `CN1CCc2c(c3ccccc3n2Cc2ccccc2)C1` as the molecule, how does the cell viability activity read?
A: -59.2%

Q: Which cell viability activity does the source give for `NC(=NC1C2CC3CC(C2)CC1C3)Nc1ccc(I)cc1` (stereo not given) here?
A: -49.5%

Q: Which cell viability activity does the source give for `O=C(Nc1nc2ccc(NC(=O)C34CC5CC(CC(C5)C3)C4)cc2s1)c1ccccc1` here?
A: -37.7%

Q: How did the cell viability activity turn out when `Cc1cccc(Nc2nc(-c3ccncc3)cs2)c1` was run?
A: -85.7%

Q: `CN1CCCN=C1COC(=O)C(O)(c1ccccc1)C1CCCCC1` (stereo not given) was tested. Which cell viability activity did it give?
A: -55.3%

Q: With `CN[C@@H](C)C(=O)N[C@H](C(=O)N1CCC[C@H]1C(=O)N[C@H]1c2ccccc2C[C@H]1OCC#CC#CCO[C@@H]1Cc2ccccc2[C@@H]1NC(=O)[C@@H]1CCCN1C(=O)[C@@H](NC(=O)[C@H](C)NC)C1CCCCC1)C1CCCCC1` as the molecule, how does the cell viability activity read?
A: -58.1%

Q: How did the cell viability activity turn out when `O=[N+]([O-])c1ccccc1S(=O)(=O)NCC1CCC(CNCC2CCc3ccccc3C2)CC1` (stereo not given) was run?
A: -63.8%

Q: With `C#C[C@]1(O)CC[C@H]2[C@@H]3CCC4=C(CCC(=O)C4)[C@H]3CC[C@@]21C` as the molecule, how does the cell viability activity read?
A: -62.8%

Q: Which cell viability activity does the source give for `CCNC(=O)C#Cc1ccc2c(C(=Nc3ccc(CN(C)C)cc3)c3ccccc3)c(O)[nH]c2c1` here?
A: -98.3%

Q: For `CC(C)(O)C(=O)N1CCN(c2ccc(C(F)(F)F)c(C3=C(c4c[nH]c5ccccc45)C(=O)NC3=O)c2)CC1`, which cell viability activity is on record?
A: -43.1%

Q: With `CC(C)C[C@H](NC(=O)[C@H](CCc1ccccc1)NC(=O)CN1CCOCC1)C(=O)N[C@@H](Cc1ccccc1)C(=O)N[C@@H](CC(C)C)C(=O)[C@@]1(C)CO1` as the molecule, how does the cell viability activity read?
A: -97.1%

Q: `Cc1cnc(Nc2ccc(N3CCN(C)CC3)cc2)nc1Nc1cccc(S(=O)(=O)NC(C)(C)C)c1` was tested. Which cell viability activity did it give?
A: -83.9%

Q: How did the cell viability activity turn out when `O=C(/C=C/c1ccc(CN(CCO)CCc2c[nH]c3ccccc23)cc1)NO` was run?
A: -95.4%

Q: With `Nc1ncnc2c1c(-c1cnc3[nH]ccc3c1)nn2C1CCCC1` as the molecule, how does the cell viability activity read?
A: -84.8%

Q: For `CC(C)(C)c1cnc(CSc2cnc(NC(=O)C3CCNCC3)s2)o1`, which cell viability activity is on record?
A: -81.8%

Q: With `Cc1cnc(Nc2ccc(F)cc2Cl)nc1-c1c[nH]c(C(=O)N[C@H](CO)c2cccc(Cl)c2)c1` as the molecule, how does the cell viability activity read?
A: -73.7%

Q: For `CC(C)NC(=O)N1CC[C@H](NC2=Nc3cc(F)ccc3N(CC(F)F)c3ccc(Cl)cc32)C1`, which cell viability activity is on record?
A: -49.3%

Q: For `C[C@@H](NC(=O)c1ncnc(N)c1Cl)c1ncc(C(=O)Nc2cc(C(F)(F)F)c(Cl)cn2)s1`, which cell viability activity is on record?
A: -24.4%

Q: `CCCCC(=O)OCC(=O)[C@]1(O)Cc2c(O)c3c(c(O)c2[C@@H](O[C@H]2C[C@H](NC(=O)C(F)(F)F)[C@H](O)[C@H](C)O2)C1)C(=O)c1c(OC)cccc1C3=O` was tested. Which cell viability activity did it give?
A: -48.2%

Q: `CC[C@@H](C)Nc1cc(C(=O)N[C@H]2C[C@H]3CC[C@@H](C2)N3c2ccc(C(=O)C3CC3)cn2)c(C)cc1C(N)=O` was tested. Which cell viability activity did it give?
A: -85.8%

Q: With `CC(C)OC(=O)OCOP(=O)(CO[C@H](C)Cn1cnc2c(N)ncnc21)OCOC(=O)OC(C)C` as the molecule, how does the cell viability activity read?
A: -26.8%
